According to PubChem BioAssay (NCI):
About 79,000 compounds went through this panel and 15% of them were active in at least one assay; those are over-represented in the sample as a whole. Unmarked numbers belong to inactive results. Active and inactive are the calls of the source. No stated cut-off is given here; in the data, active means growth inhibition above about 70%; inactive means the rest.

Experiments:
[1] = NCI Yeast Anticancer Drug Screen. Data for the rad50 strain (AID 155);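 further: 0% = growth of vehicle-only cultures of the same strain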; settings: S. cerevisiae rad50 strain growth inhibition; at 50.0 µM; stronger effect = higher value
In short: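 Vehicle-treated cultures provide the reference for the growth inhibition reported for compound-exposed, repair-deficient yeast.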

[2] = NCI Yeast Anticancer Drug Screen. Data for the mec2-1 strain (AID 157); settings: S. cerevisiae mec2-1 strain, at 50.0 µM, stronger effect = higher value
In short: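 Using mec2-1 yeast: add compound, measure growth, express inhibition versus vehicle-treated cultures.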

[3] = NCI Yeast Anticancer Drug Screen. Data for the sgs1 mgt1 strain (AID 161);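 further: 0% = growth of cultures given vehicle only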; settings: S. cerevisiae sgs1 mgt1 strain, at 50.0 µM, stronger effect = higher value
In short: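 This yeast growth screen uses a strain with defined DNA-repair lesions; compound-treated growth is compared with vehicle-treated growth.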

[4] = NCI Yeast Anticancer Drug Screen. Data for the cln2 rad14 strain (AID 165);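 further: 0% = growth equal to vehicle treated cultures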; settings: S. cerevisiae cln2 rad14 strain, at 50.0 µM, stronger effect = higher value
In short: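 Yeast strain cln2 rad14, bearing defects in cell cycle control and DNA repair, serves as the test system; values reflect growth inhibition compared with vehicle.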

[5] = NCI Yeast Anticancer Drug Screen. Data for the bub3 strain (AID 167); settings: S. cerevisiae bub3 mutant strain, at 50.0 µM, stronger effect = higher value
In short: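 Mutant yeast screening strain plus compound; vehicle-treated cultures serve as the 0% inhibition reference.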

[6] = NCI Yeast Anticancer Drug Screen. Data for the mlh1 rad18 strain (AID 175); settings: S. cerevisiae mlh1 rad18 strain growth inhibition; at 50.0 µM; stronger effect = higher value
In short: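 Steps: expose repair-defective yeast to compound; measure growth; express inhibition against vehicle-treated controls.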

| Structure (SMILES) | growth inhibition [1] | growth inhibition [2] | growth inhibition [3] | growth inhibition [4] | growth inhibition [5] | growth inhibition [6] |
| --- | --- | --- | --- | --- | --- | --- |
| CCCCCCCCCCN=C(N)CSSCC(N)=NCCCCCCCCCC | 96.2% (active) | 97% (active) | 97.1% (active) | 92.8% (active) | 95% (active) | 97.4% (active) |
| CC1=C(c2ccccc2)OS(=O)(=O)CC1N(C)C (stereo unspecified) | -2.6% | -16.4% | -1.65% | -6.95% | -7.4% | -2.35% |
| Cc1ccc(NC(=O)CCCC(=O)C(C#N)c2nc3ccccc3s2)cc1C (stereo unspecified) | 10.9% | 14.6% | -9.8% | 0.7% | -7.35% | 15.1% |
| COc1ccc(NC(=O)CC(=O)n2nc(-c3ccccc3)c(N=Nc3ccccc3C)c2-c2ccccc2)cc1 | -1.5% | -2.1% | -0.8% | 7.8% | 21.1% | 6.65% |
| CCc1ccc(O)cc1 | -3.4% | -25.9% | 13.3% | 5.85% | -11.9% | 6.3% |
| CC1OC(n2ccc(NC(=O)c3ccc(NC(=O)C(C)(N)CO)cc3)nc2=O)CCC1OC1OC(C)C(N(C)C)C(O)C1O (stereo unspecified) | 30.4% | -0.8% | 6.05% | 6% | 1.75% | 28.8% |
| Cc1ccccc1N1C(=O)/C(=C/c2ccc(N(CCC#N)CCC#N)cc2)N=C1c1cc([N+](=O)[O-])ccc1Cl | 4.65% | 1.7% | 26.1% | 7.1% | -1.7% | 6.2% |
| Cc1cc(C)nc(NS(=O)(=O)c2ccc(NC(=O)c3cccc4c(Nc5ccc(S(=O)(=O)N=C(N)N)cc5)c5ccccc5nc34)cc2)n1 | 0.75% | 14.7% | -10.5% | 37.5% | 26.1% | 15.9% |
| Cc1ccc(S(=O)(=O)C2=c3nc4ccccc4cc3=C3C(=O)c4ccccc4C(=O)C32)cc1 (stereo unspecified) | -14.3% | -18.9% | -20.8% | -75.9% | -24.4% | -3.7% |
| O=C(Nc1ccc(Cl)cc1)Nc1nnc2nc(CC(=O)c3cccc([N+](=O)[O-])c3Cl)c(=O)[nH]n12 | -9.45% | 11.4% | 2.95% | -0.4% | 5.6% | 9.55% |
| COc1cc2c[n+](C)c(-c3ccc(Cl)c(Cl)c3)c(OC)c2cc1OC | 56.1% | 8.15% | 41.5% | 31.4% | 14.9% | 41.5% |
| CC(O)C(=O)OCCOc1ccccc1 (stereo unspecified) | 12.7% | -6.3% | -3.05% | 5.5% | -14.3% | -140% |
| NC(=O)c1ccc[n+](CC(=O)Nc2ccccc2)c1 | -5.6% | 0.65% | 6.45% | -30.6% | 1.95% | 3.8% |
| O=C(NNC(=S)NCc1ccccc1)C12CC3CC(CC(C3)C1)C2 | -35.6% | -10.3% | -4.2% | 2.55% | 15.5% | -5.9% |
| CC(C)=CCC(OC(=O)C=C(C)C)c1cc(O)c2c(O)ccc(O)c2c1O.[Mn] (stereo unspecified) | 36.1% | 47.2% | 25.4% | 54.1% | 46% | 87.3% (active) |
| FC(F)(F)c1cc(Cl)c2ccc3ccccc3c2n1 | 8.65% | 5.3% | 1.9% | -62.4% | 3.65% | -12.8% |
| O=[N+]([O-])c1ccc(N(CCO)CCO)nc1 | -15.7% | -76.6% | 5.15% | 19.5% | -19.3% | -17.8% |
| C=C(COC(C)=O)CC(/C=C(\C)CCC=C(C)C)OC(C)=O (stereo unspecified) | -6.25% | -1.15% | 8.9% | -11.5% | -5.25% | 11% |
| COc1ccc(/C=C/C(=N\NC(=O)c2ccccc2)c2sc(Nc3ccc([N+](=O)[O-])cc3)nc2C)cc1OC | -13.3% | 2.5% | 11.1% | 22.8% | 30.8% | -9.85% |
| S=c1sc2ccccc2n1CN1CCCC1 | 6.1% | 0.05% | 29.9% | 11.9% | 8.3% | -6.65% |
| CSc1ccc2c(c1)Cc1cc(N)ccc1-2 | 3.9% | 10.6% | 12.1% | 3.4% | -26.7% | 10.8% |

| Structure (SMILES) | growth inhibition [1] | growth inhibition [2] | growth inhibition [3] | growth inhibition [4] | growth inhibition [5] | growth inhibition [6] |
| --- | --- | --- | --- | --- | --- | --- |
| CC(=O)CC(=O)NCc1ccncc1 | -5.85% | 8.1% | 12.1% | -44.3% | 26.9% | -1.9% |
| COc1cc(/C=N/N2CC(=O)N(c3cccc(Cl)c3)CC2=O)cc(OC)c1 | -1.65% | 5.7% | -1.6% | -12.8% | -4.65% | 26.7% |
| CCc1ccccc1NC(=O)Sc1cccc(C)c1 | -3% | 27% | 25.6% | -12.9% | 23% | -28.9% |
| CCC(=O)C1(CCCN(C)C)c2ccccc2Sc2ccccc21 | -14.3% | 2.45% | -8.6% | -38.1% | -2.35% | 4.6% |
| CCOc1ccc(-c2nnc(Nc3ccc(S(=O)(=O)N4CCCCC4)cc3)s2)cc1 | 10.3% | 9.6% | 13.7% | -38% | -2.15% | 16.7% |
| CCOC(=O)c1nc2ccccc2c(=O)n1NC(=S)Nc1ccc(Cl)cc1 | -40.4% | 5.95% | -1.2% | 8.8% | -4.15% | -15% |
| [N-]=[N+]=Nc1ccnc2cc(C(F)(F)F)ccc12 | -31.5% | 3.35% | -2.25% | -36.7% | 4.45% | 11.1% |
| NC(=S)N/N=C/c1ccc(Cl)cc1Cl | 65.7% | 42.5% | 35.9% | 28.3% | 45.2% | 38.7% |
| O=S(=O)(c1ccccc1)C1C2CCC(O2)C1S(=O)(=O)c1ccccc1 (stereo unspecified) | 19.4% | 7.8% | 15.7% | 30.9% | 29.6% | 10.1% |
| Cc1cc2[nH]c3ccccc3n2c(=O)c1N=Nc1ccccc1 | 3.1% | 4.65% | 9.75% | -14.3% | 7.05% | 15.8% |
| C(=C\C[P+](c1ccccc1)(c1ccccc1)c1ccccc1)/C[P+](c1ccccc1)(c1ccccc1)c1ccccc1 | 12.3% | 13% | 4.95% | -5.55% | -2.75% | 27.9% |
| CC/C(=N\NC(=O)c1ccncc1)c1ccc(Cl)cc1 | 1.1% | 9.05% | -3.15% | 17.9% | 2.9% | -1.95% |
| O=c1ccnc2c1ccc1[nH]cccc12 | 1.35% | 6.25% | -13.9% | 1% | 8.6% | 13.3% |
| CC(=O)c1ccc(N2CCCCC2)cc1 | -7.8% | -12.2% | 4.55% | -3.1% | 40% | -14.4% |
| CCOC(=O)/C(C#N)=C\N(C)C | 8.75% | -12.7% | 5.65% | 5.65% | 9.65% | 13.5% |
| C[n+]1ccccc1C(=O)O | 29.3% | 28.9% | 50.4% | 26.6% | 31.3% | 40.4% |
| O=[N+]([O-])c1cccc(S/N=C/c2ccccc2)c1 | 98.8% (active) | 98.4% (active) | 99% (active) | 92.3% (active) | 98.5% (active) | 98.8% (active) |
| CN1CCCC1=Nc1ccc([N+](=O)[O-])cc1 | 23.1% | -3.55% | 23% | -29.3% | -11.9% | 25.9% |
| Cc1ccc(I)c(C)c1 | -40% | -10% | -39.4% | -3.6% | -1.15% | -7.3% |
| CN(C)/N=C\c1ccc([N+](C)(C)C)cc1 | -20.4% | -25.1% | 7.05% | -19.9% | 32.8% | -44.7% |
